Source: PubChem
Most compounds without a hit are left out; they make up all but 1.4% or so of the library.
PV pol inh = inhibitors of poliovirus RNA polymerase binding and polymerization; poliovirus polymerase elongation, fluorescence polarization; active compounds read low; P03300; AID 588519; 150,000 tested, 0.66% active; % elongation, % (compound at 16.7 µg/mL); in the data active = % elongation below about 90%
AID504770 = E. coli YBA685 growth inhibition, screen for V. cholerae RctB inhibitors. E. coli YBA685 rctB-dependent plasmid, OD600 growth, 3 h; active compounds read low. z-score (no concentration beside the values). 130,000 tested, 0.27% active. AID 504770; in the data active = z-score below about -2, passing the limit was not always enough
MenB inh = Mtb MenB enzyme inhibition; MenB enzyme assay, absorbance read-out; inhibition, % (concentration not given with the values); 100,000 tested, 0.43% active; AID 540299; P9WNP5; in the data active = inhibition above about 21%, passing the limit was not always enough
Target sequence (P9WNP5 whole entry, looked up): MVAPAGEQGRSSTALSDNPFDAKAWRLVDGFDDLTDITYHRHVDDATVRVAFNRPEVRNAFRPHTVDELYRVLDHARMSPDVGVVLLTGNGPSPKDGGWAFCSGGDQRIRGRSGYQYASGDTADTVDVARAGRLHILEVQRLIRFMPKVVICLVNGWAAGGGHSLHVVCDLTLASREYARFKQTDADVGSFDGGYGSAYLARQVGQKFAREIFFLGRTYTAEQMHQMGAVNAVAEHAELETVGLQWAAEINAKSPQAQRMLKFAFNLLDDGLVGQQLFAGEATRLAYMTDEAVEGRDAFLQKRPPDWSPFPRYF
Mtb MbtI inh = MbtI salicylate synthase inhibition; 100,000 tested, 0.89% active; inhibition, % (test concentration not listed); P9WFX0; purified MbtI enzyme, fluorescence intensity read-out; in the data active = inhibition mostly above about 56%, no sharp cut-off; inactive = mostly below about 77%
Numbers stand for hits; ! = repeats disagree.

How did NCCSc1n[nH]c(=O)[nH]c1=O do in these assays?
PV pol inh: inactive; AID504770: inactive; MenB inh: inactive; Mtb MbtI inh: inactive

How did COc1ccc(C2CC(=O)N2C(C(=O)Nc2c(C)cccc2C)c2ccc3c(c2)OCO3)cc1OC (configuration not stated) do in these assays?
AID504770: inactive; Mtb MbtI inh: inactive

What do the screens show for `O=C(Oc1ccccc1OC(=O)c1ccccc1)c1ccccc1`?
PV pol inh: inactive; AID504770: inactive; MenB inh: inactive; Mtb MbtI inh: inactive

How did CCc1nc(NCCCO)c2nnn(Cc3ccccc3F)c2n1 do in these assays?
PV pol inh: inactive; AID504770: inactive; MenB inh: inactive; Mtb MbtI inh: inactive

How did Clc1ccc(NCCC2=CCCCC2)nn1 do in these assays?
PV pol inh: inactive; AID504770: inactive; MenB inh: 34; Mtb MbtI inh: inactive

What do the screens show for `Fc1cccc2c1CNC(=S)N2`?
PV pol inh: inactive; AID504770: inactive; MenB inh: inactive; Mtb MbtI inh: 82

What do the screens show for `CCS(=O)(=O)NCC1COC2(CCCCC2)O1` (configuration not stated)?
PV pol inh: inactive; AID504770: inactive; MenB inh: inactive; Mtb MbtI inh: inactive

How did O=C(O)C1CSC(c2ccncc2)=N1 (configuration not stated) do in these assays?
PV pol inh: inactive; AID504770: inactive; MenB inh: 90.1; Mtb MbtI inh: inactive

How did O=C1NNC(=S)C1C1CC1 (configuration not stated) do in these assays?
PV pol inh: inactive; AID504770: inactive; MenB inh: inactive; Mtb MbtI inh: 82.8

Results for N#CCc1ccc(OC(F)F)cc1 ?
PV pol inh: 31.0; AID504770: inactive; MenB inh: inactive; Mtb MbtI inh: inactive

How did Nc1cc(N)c2cc(-c3ccccc3)oc2c1 do in these assays?
PV pol inh: 87.0; AID504770: inactive; MenB inh: inactive; Mtb MbtI inh: inactive

How did COC(=O)C(C)N1C(=O)S/C(=C/c2ccc(N3CCCCCC3)o2)C1=O (configuration not stated) do in these assays?
PV pol inh: inactive; AID504770: inactive; MenB inh: inactive; Mtb MbtI inh: 53

Results for Brc1ccc(C2=Nn3c(Cn4nnc5ccccc54)nnc3SC2)cc1 ?
PV pol inh: 69; AID504770: inactive; MenB inh: inactive; Mtb MbtI inh: 68

How did CC(Sc1ccccn1)C(=O)Nc1ccccc1 (configuration not stated) do in these assays?
PV pol inh: inactive; AID504770: inactive; MenB inh: inactive; Mtb MbtI inh: 93.7

How did Cc1ccc(C)c(SCC(=O)NC(C)C(c2ccccc2)N2CCOCC2)c1 (configuration not stated) do in these assays?
PV pol inh: 88.0; AID504770: inactive; Mtb MbtI inh: inactive

How did O=C1N=c2ccccc2=C1c1c(O)n(-c2cccc(F)c2)[nH]c1=O do in these assays?
PV pol inh: inactive; AID504770: inactive; MenB inh: inactive; Mtb MbtI inh: 88.0

Results for Cc1cc(C(=O)NCc2csc(-c3cccs3)n2)nn1C ?
PV pol inh: inactive; AID504770: inactive; MenB inh: inactive; Mtb MbtI inh: inactive

How did Cc1ccc(CN(C)CC(=O)Nc2cc(Cl)ccc2C#N)cc1 do in these assays?
PV pol inh: inactive; AID504770: inactive; MenB inh: inactive; Mtb MbtI inh: inactive

Results for Clc1ccc(-c2noc3ncnc(N4CCCC4)c23)cc1 ?
PV pol inh: inactive; AID504770: inactive; MenB inh: inactive; Mtb MbtI inh: inactive

Results for Nc1cccc2cccc(C(=O)O)c12 ?
PV pol inh: 89; AID504770: inactive; Mtb MbtI inh: inactive

Results for Oc1[nH]c2ccc(Br)cc2c1N=NC(=S)NCC1CCCO1 (configuration not stated) ?
PV pol inh: 90.0; AID504770: inactive; MenB inh: inactive; Mtb MbtI inh: inactive

What do the screens show for `O=C(Nc1nccs1)c1cccc(Cl)c1`?
PV pol inh: inactive; AID504770: inactive; MenB inh: inactive; Mtb MbtI inh: inactive

Results for CN(C)C1(CNCc2cnn(-c3ccccc3)n2)CCCCC1 ?
PV pol inh: 88; AID504770: inactive; MenB inh: inactive; Mtb MbtI inh: inactive

What do the screens show for `O=C1C=CC(=O)N1Cc1ccccc1`?
PV pol inh: inactive; AID504770: -2.5; MenB inh: inactive; Mtb MbtI inh: inactive

Results for O=C(NC1CCCCC1)c1sc(=S)n2c1[nH]c(=O)c1ccccc12 ?
PV pol inh: inactive; AID504770: inactive; MenB inh: inactive; Mtb MbtI inh: 96.0

Results for CNC(=O)COc1cccc2c(=O)[nH]ccc12 ?
PV pol inh: inactive; AID504770: inactive; MenB inh: inactive; Mtb MbtI inh: inactive

How did CN(C)S(=O)(=O)c1ccc(/C(O)=C2\C(=O)C(=O)N(Cc3cccnc3)C2c2cccnc2)cc1 (configuration not stated) do in these assays?
PV pol inh: inactive; AID504770: inactive; MenB inh: 34.4; Mtb MbtI inh: inactive

What do the screens show for `O=S(=O)(c1ccc(-n2cnnn2)cc1)N(Cc1ccccn1)C1CC1`?
PV pol inh: inactive; AID504770: inactive; MenB inh: inactive; Mtb MbtI inh: inactive

Results for NS(=O)(=O)c1ccc(NC(=O)CCC(=O)Nc2ccc(S(N)(=O)=O)cc2)cc1 ?
PV pol inh: inactive; AID504770: inactive; MenB inh: inactive; Mtb MbtI inh: inactive

Results for COc1ccc(OC)c(NC(=S)NCCN2CCOCC2)c1 ?
PV pol inh: inactive; AID504770: inactive; MenB inh: inactive; Mtb MbtI inh: inactive

Results for CC(C)N(Cc1cccs1)C(=O)[C@H]1[C@@H]2C[C@@H]3[C@H]1C(=O)O[C@@H]3C2 ?
PV pol inh: inactive; AID504770: inactive; MenB inh: inactive; Mtb MbtI inh: inactive

What do the screens show for `CCOc1ccc(NC2=CC(=O)C=CC2=O)cc1`?
PV pol inh: inactive; AID504770: inactive; Mtb MbtI inh: 98

Results for CC1CCN(S(=O)(=O)c2ccc(C(=O)NCc3ccco3)cc2)CC1 ?
PV pol inh: 89.0; AID504770: inactive; MenB inh: inactive

What do the screens show for `CCOC(=O)C1=C(C)NC(=S)NC1c1ccc(-c2ccccc2Cl)o1` (configuration not stated)?
PV pol inh: inactive; AID504770: inactive; MenB inh: 60; Mtb MbtI inh: inactive

Results for OCn1c(=S)sc2ccccc21 ?
PV pol inh: inactive; AID504770: inactive; Mtb MbtI inh: 93

How did O=C(N/N=C/c1ccncc1)c1ccc(Cn2nnc(-c3ccccc3)n2)cc1 do in these assays?
PV pol inh: inactive; AID504770: inactive; MenB inh: inactive; Mtb MbtI inh: inactive

Results for O=C(c1cc2c(s1)CCCCCC2)N1CCC2(CC1)OCCO2 ?
PV pol inh: inactive; AID504770: inactive; MenB inh: inactive; Mtb MbtI inh: inactive

How did Oc1c(CN2CCOCC2)cc(Cl)c2cccnc12 do in these assays?
PV pol inh: inactive; AID504770: inactive; MenB inh: inactive; Mtb MbtI inh: inactive

What do the screens show for `Cn1c(=S)[nH]c2ccccc21`?
PV pol inh: inactive; AID504770: inactive; MenB inh: inactive; Mtb MbtI inh: 101.4

Results for COc1ccc2[nH]cc(C(=O)CSc3nnc(-c4ccoc4)c(-c4ccoc4)n3)c2c1 ?
PV pol inh: inactive; AID504770: inactive; MenB inh: inactive; Mtb MbtI inh: 75.4

What do the screens show for `CNC(=O)c1sc(NCc2ccco2)nc1C`?
PV pol inh: 77; AID504770: inactive; MenB inh: inactive; Mtb MbtI inh: 98

What do the screens show for `CCN(C(=O)c1cn(C)c(=O)c2cc(OC)c(OC)cc12)c1ccc(F)cc1`?
PV pol inh: inactive; AID504770: inactive; MenB inh: inactive; Mtb MbtI inh: inactive
